Experimental data as given in PubChem BioAssay.

Experiment: RPL19A-GFP modulators, yeast TOR pathway, confirmation, cell-based, S. cerevisiae, flow cytometry, cherry picks, mother/daughter gates (AID 2270)
Settings: S. cerevisiae RPL19A-GFP strain, 3 h, at 10 µM, stronger effect = lower value, 100 = same GFP as DMSO wells;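 active = GFP response below 50% of the DMSO control; inconclusive = fewer than 70 events counted for a yeast strain; inactive = the rest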

GFP response vs DMSO, inactive:
N/C(=N\OC(=O)c1ccc(Cl)cc1Cl)c1ccccc1 98.4%, CCCCNC(=O)c1cc2c(=O)n3cccc(C)c3nc2n(Cc2ccncc2)c1=N 97.2%, CC(OC(=O)c1cccs1)C(=O)Nc1nc(-c2ccccc2)cs1 (centres undefined) 98.7%, Cc1ccc2c(c1)C1CN(C)CCC1N2C(=O)c1ccc(Cl)c(S(=O)(=O)N2CCOCC2)c1 (centres undefined) 102%, Fc1ccc(C2Nc3cccc4cccc(c34)N2)cc1 98.2%, COc1ccccc1/C=C/C(=O)c1ccc(Cl)cc1 102%, O=C(O)CSC1CC(=O)N(c2ccc(Cl)cc2)C1=O (centres undefined) 93.1%, CCN(CC)CCCN(C(=O)c1cccs1)c1nc(-c2ccc(OC)cc2)cs1 104%, Cc1nc2ccc(Br)cn2c1NC(C)(C)C 98.4%, CC(C)(C)C(=O)NC(=S)NNC(=O)c1sc2ccccc2c1Cl 116%, Cc1cccc(N=c2oc3cc(O)ccc3cc2C(N)=O)c1 96.5%, CCC(=O)OCCNc1cc(Sc2nc3ccccc3s2)c2nonc2c1[N+](=O)[O-] 90.5%, O=C(NOC(=O)c1ccccc1)c1ccccc1 108%, CN(C)CCCN(C(=O)c1cccs1)c1nc(-c2ccccc2)cs1 98%
